FMDV inh = antivirals against foot and mouth disease virus | 410,000 tested, 1.2% active | Potency, µM (series often up to 57.9 µM), without a hit: top-dose activity change, negative = inhibition, hits mostly inhibitors | AID 1159524 | FMDV antiviral cell-based qHTS; calls by dose curve; tested in HEK293T cells; also: read-out not given here; potency is read from the fitted curve at half-maximal effect; nearly all actives have a fitted effect of over 45% in size
HCMV inh = human cytomegalovirus inhibition; 410,000 tested, 4.5% active; activity change, negative = inhibition, % at 57.5 µM; HFF cells, HCMV-luciferase reporter, 72 h; hits give low values; in the data active = activity change below about -60%; inconclusive = no clear call, values can overlap the other calls; inactive = above about -39%
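Screen run at 2 compound doses on HFFs infected with reporter HCMV, MOI 1 PFU/cell. Luciferase activity from cell lysates at 72 h post infection gave inhibition relative to buffer-only and Salinomycin wells.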
HCV inh = inhibitors of hepatitis C virus infection. Huh7.5.1 HCVcc-Cre infection, luciferase reporter, 44 h. Potency, µM (top dose mostly 41.8 µM), for inactives: at the highest dose activity change, negative = inhibition, most hits filed as inhibitors. 340,000 tested, 3.4% active. AID 651820; also: potency is read from the fitted curve at half-maximal effect
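Luciferase read-out (15 sec integration) after a 15 min room-temperature substrate step quantifies HCVcc-Cre infection. Cells, 1,000 per well, had compound added 4 h post-plating, then virus at ~0.5 moi, and were cultured 44 h.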
FBPA Giardia inh = Giardia lamblia aldolase inhibition. A8B2U2. 290,000 tested, 0.71% active. Potency, µM (top dose mostly 59.6 µM), without a hit: at the highest dose activity, negative = inhibition, most hits filed as inhibitors. purified Giardia FBPA; also: potency is read from the fitted curve at half-maximal effect; nearly all actives have a fitted effect of over 55% in size
Target sequence (A8B2U2 whole entry, looked up): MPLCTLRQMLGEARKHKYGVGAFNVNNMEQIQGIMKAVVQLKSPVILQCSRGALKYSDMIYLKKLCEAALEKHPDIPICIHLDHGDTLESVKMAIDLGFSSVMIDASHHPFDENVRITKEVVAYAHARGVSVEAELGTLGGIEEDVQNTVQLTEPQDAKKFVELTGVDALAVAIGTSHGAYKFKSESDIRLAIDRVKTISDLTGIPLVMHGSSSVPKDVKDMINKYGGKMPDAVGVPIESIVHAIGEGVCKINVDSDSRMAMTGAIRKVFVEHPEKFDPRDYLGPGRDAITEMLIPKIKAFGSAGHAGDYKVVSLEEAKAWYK
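Giardia FBPA (40 nM reagent) was preincubated 10 min at RT with compound (up to 57.5 uM final), then substrate plus GAPDH/TPI/NAD/arsenate coupling system with diaphorase/resazurin was added; resorufin fluorescence (525/598 nm) was read after 20 min.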
LASV entry inh = Lassa virus entry inhibition | Lassa virus pseudotype entry inhibition, cell reporter | Potency, µM (top dose mostly 37.9 µM), for inactives: at the highest dose activity change, negative = inhibition, usual class: inhibitors | 300,000 tested, 1.2% active; calls by dose curve; tested in HEK293 cells; also: potency is read from the fitted curve at half-maximal effect; nearly all actives have a fitted effect of over 50% in size
Marburg entry inh = inhibitors of Marburg virus binding or cell entry. AID 540276. Potency, µM (titrated, usually from 37.8 µM), for the others: at the highest dose activity change, negative = inhibition, usual class: inhibitors. 300,000 tested, 1.8% active. Marburg virus pseudotyped entry inhibition, cell reporter; calls by dose curve; tested in HEK293 cells; also: potency is read from the fitted curve at half-maximal effect
* hit, by the source's call; [ ] = remark or other dose. Shown are actives, neighbours in structure and some others; about 8.3% of the full set was active somewhere. Unless noted, calls follow the shape of the dose curve; as a rule, active = well fitted curve in the direction sought with a large enough effect; inconclusive = small, poorly fitted or top-dose-only effect, or another doubt; inactive = no such curve, though single readings can be large; an effect the other way counts as inactive or inconclusive. % is scaled to controls: 0 for no effect and ±100 for the full control effect.

Results for CCn1c(=O)c2sccc2n2c(CCCC(=O)N3CCN(c4ccc(OC)cc4)CC3)nnc12 ?
FMDV inh: -2.4%; HCMV inh: -29.8; LASV entry inh: -11.1%[46.1 µM]

What do the screens show for `O=C(O)c1cccc2c1C(=O)c1ccc(-c3ccc(F)cc3F)cc1S2(=O)=O`?
FMDV inh: -0.3%; HCMV inh: -61.5*; HCV inh: 1.8%

What do the screens show for `C/C(=N\NC(=O)c1ccccc1)c1ccc(NC(=O)C(F)(F)F)cc1`?
Marburg entry inh: 0.3%[46.1 µM]

How did COc1ccc(-c2csc(N(CCCN(C)C)C(=O)c3ccc(Br)cc3)n2)cc1 do in these assays?
FMDV inh: -14.4%; HCMV inh: -62.1*; HCV inh: inconclusive; FBPA Giardia inh: inconclusive; LASV entry inh: inconclusive; Marburg entry inh: inconclusive

What do the screens show for `O=C(NCCCn1ccnc1)c1nn2c(C(F)(F)F)cc(-c3ccc(Br)cc3)nc2c1Cl`?
FMDV inh: 35.5µM*; HCMV inh: 2.5; HCV inh: inconclusive; FBPA Giardia inh: 8.4%; LASV entry inh: -6.6%; Marburg entry inh: inconclusive

What do the screens show for `Cc1c(C#N)c(NC(=O)CCl)n(Cc2ccccc2)c1C`?
FMDV inh: 11.2µM*; HCMV inh: inconclusive; HCV inh: inconclusive; FBPA Giardia inh: -10.4%; LASV entry inh: inconclusive; Marburg entry inh: inconclusive

What do the screens show for `Cn1nnc2c(N3CCN(c4ccc(F)cc4)CC3)ncnc21`?
FMDV inh: -32.4%; HCMV inh: -9.7; LASV entry inh: inconclusive

Results for O=C(CSc1ccc(-c2cccs2)nn1)Nc1ccccc1 ?
FMDV inh: -11.9%; HCMV inh: -15.2; HCV inh: inconclusive; FBPA Giardia inh: 4.4%; LASV entry inh: 1.0%; Marburg entry inh: inconclusive

Results for CCOCCCn1c(SCC(=O)NC(C)C)nc2ccccc2c1=O ?
FMDV inh: 23.9%; HCMV inh: -106.8*; HCV inh: 14.0%; FBPA Giardia inh: -6.8%; LASV entry inh: 11.8%; Marburg entry inh: -0.3%

Results for COc1cc(NC(=O)Cn2c(=O)n(C(C)C)c(=O)c3oc4ccccc4c32)cc(OC)c1 ?
FMDV inh: -26.4%; HCMV inh: -22.0; LASV entry inh: -7.7%[46.1 µM]

What do the screens show for `C=C(C)c1cccc(C(C)(C)NC(=O)Nc2ccc(C(N)=O)cc2)c1`?
FMDV inh: inconclusive; HCMV inh: -67.4*; HCV inh: -17.6%; FBPA Giardia inh: -2.3%; LASV entry inh: 0.0%[46.1 µM]; Marburg entry inh: inconclusive

How did Brc1cc2c(cc1CN1CCN(c3ccccc3)CC1)OCCO2 do in these assays?
FMDV inh: -28.4%; HCMV inh: 26.7; HCV inh: 2.6%; FBPA Giardia inh: -4.2%; LASV entry inh: inconclusive; Marburg entry inh: inconclusive

How did CC12CCC(C)(c3nc4ccccc4nc31)C2(C)C do in these assays?
FMDV inh: -22.5%; HCMV inh: 15.1; HCV inh: 20.1%; FBPA Giardia inh: 6.3%; LASV entry inh: 8.0%; Marburg entry inh: 3.2%[46.1 µM]

What do the screens show for `CCn1cc(CN2CCC(C(=O)Nc3cccc(-c4cccc(F)c4)c3)CC2)cn1`?
FMDV inh: 0.0%; HCMV inh: -62.6*; HCV inh: 8.91µM*; FBPA Giardia inh: -15.0%; LASV entry inh: -14.7%; Marburg entry inh: -25.1%

How did Cn1c(N)c(C(=O)CCl)c(=O)n(Cc2ccccc2)c1=O do in these assays?
FMDV inh: 28.2µM*; HCMV inh: -22.3; HCV inh: 4.1%; FBPA Giardia inh: 2.8%; LASV entry inh: -1.1%; Marburg entry inh: 4.0%

How did COc1cccc(-c2csc(N3CCN(C(=O)Nc4ccccc4Cl)CC3)n2)c1 do in these assays?
FMDV inh: 5.3%; HCMV inh: -18.9; HCV inh: -22.2%; FBPA Giardia inh: -3.9%

Results for CCS(=O)(=O)N1CCc2cc(C(=O)Nc3cc(OC)c(Cl)cc3OC)ccc21 ?
FMDV inh: 0.0%; HCMV inh: -9.3; LASV entry inh: 17.8%[46.1 µM]; Marburg entry inh: -17.0%[46.1 µM]

How did COC(=O)CCc1ccc(OCC(O)CNC(C)C)cc1 (centres undefined) do in these assays?
FMDV inh: -10.6%; HCMV inh: -64.2*; HCV inh: 9.2%

How did COc1ccccc1CNC(=O)c1cccc(-c2ccccc2OC)n1 do in these assays?
FBPA Giardia inh: 3.2%[89.2 µM]

Results for Nc1nc(SCc2ccccc2)c2[nH]cnc2n1 ?
FMDV inh: -2.7%; HCMV inh: 52.5; HCV inh: 9.3%; FBPA Giardia inh: 3.3%

How did COc1cccc(C(=O)N(Cc2sccc2C)C2CCS(=O)(=O)C2)c1 (centres undefined) do in these assays?
FMDV inh: -13.5%; HCMV inh: 25.8; LASV entry inh: 4.4%[46.1 µM]; Marburg entry inh: -21.4%[46.1 µM]

Results for O=C(C1CCC(CNS(=O)(=O)c2cccs2)CC1)N1CCN(c2ccc(Cl)cc2)CC1 (centres undefined) ?
FMDV inh: 31.6µM*; HCMV inh: -93.0*; HCV inh: 3.55µM*; LASV entry inh: inconclusive

What do the screens show for `COc1cc(-c2nnc3n2N=C(c2ccccc2)CS3)cc(OC)c1OC`?
FMDV inh: inconclusive; HCMV inh: 3.6; HCV inh: 10µM*; FBPA Giardia inh: inconclusive; LASV entry inh: inconclusive; Marburg entry inh: inconclusive

What do the screens show for `Nc1c(C(=O)c2ccccc2)sc(Nc2ccc(Cl)c(Cl)c2)c1C(=O)Nc1ccccc1`?
FMDV inh: -23.9%; HCMV inh: -107.0*; LASV entry inh: inconclusive

What do the screens show for `CO[C@H]1COC(=O)CCC[C@H](C)[C@H](OC)COC(=O)C/C=C\[C@@H]1C`?
FBPA Giardia inh: 3.7%[12.9 µM]

What do the screens show for `O=c1c2ccccc2sn1-c1ccccc1F`?
FMDV inh: 0.0%; HCMV inh: -108.7*

Results for COc1ccc(/C=C(/C(=O)NCc2ccccc2)c2ccccc2)cc1 ?
FMDV inh: -11.5%; HCMV inh: -29.6; HCV inh: inconclusive; FBPA Giardia inh: 0.0%; LASV entry inh: -17.4%; Marburg entry inh: -2.4%

What do the screens show for `NC(=NCCc1ccc(I)cc1)SCCCc1cnc[nH]1`?
FMDV inh: -3.7%; FBPA Giardia inh: -0.3%

How did Cn1c(C(=O)NCC2CCCO2)cc2oc3ccccc3c21 (centres undefined) do in these assays?
FMDV inh: 5.1%; HCMV inh: 33.2; HCV inh: inconclusive; FBPA Giardia inh: -6.9%; LASV entry inh: inconclusive; Marburg entry inh: inconclusive

How did C/C(=N\Nc1ncc(Cl)cc1Cl)c1ccccn1 do in these assays?
FMDV inh: 5.62µM*; HCV inh: inconclusive; FBPA Giardia inh: -13.6%; LASV entry inh: inconclusive; Marburg entry inh: 0.891µM*

Results for COCCn1c(C)cc(C(=O)CSc2nc(C)nc3sc4c(c23)CCC4)c1C ?
FMDV inh: 6.7%; HCMV inh: -79.8*; HCV inh: 10µM*; LASV entry inh: 10.3µM*; Marburg entry inh: 3.66µM*

Results for CCCC[C@@H]1CCCO[C@@](C(=O)NCCOC)(C(F)(F)F)C1 ?
FBPA Giardia inh: 2.5%

Results for O=C(/C=C/Sc1ccc(C(F)(F)F)cn1)c1ccccc1 ?
FMDV inh: 11.7%; HCMV inh: 50.9; HCV inh: 10µM*; FBPA Giardia inh: 8.4%

Source: PubChem BioAssay
